# Screens (PubChem BioAssay)
# SARS 3CLpro inh = SARS-CoV 3CLpro protease inhibition | inhibition, % at 6 µM | recombinant SARS-CoV 3CLpro, quenched FRET peptide cleavage | AID 1706 | P0C6X7 | 290,000 tested, 0.14% active; in the data active = inhibition above about 12%
# BoNT F protease = blocks Botulinum neurotoxin F light chain protease; Multiplex microsphere protease cleavage assay, flow cytometry; inhibition, % at 10 µM; 360,000 tested, 0.22% active; AID 588497; in the data active = inhibition above about 35%, passing the limit was not always enough; inconclusive = no clear call, values can overlap the other calls; also: plate controls were buffer without enzyme for full effect and enzyme alone for no effect
# Anthrax LF prot = blocks Bacillus anthracis lethal factor protease; P15917; multiplex microsphere protease cleavage assay, LF; inhibition, % at 10 µM; 360,000 tested, 0.12% active; AID 588501; also: plate controls were buffer without enzyme for full effect and enzyme alone for no effect
# Target sequence (P15917 whole entry, looked up): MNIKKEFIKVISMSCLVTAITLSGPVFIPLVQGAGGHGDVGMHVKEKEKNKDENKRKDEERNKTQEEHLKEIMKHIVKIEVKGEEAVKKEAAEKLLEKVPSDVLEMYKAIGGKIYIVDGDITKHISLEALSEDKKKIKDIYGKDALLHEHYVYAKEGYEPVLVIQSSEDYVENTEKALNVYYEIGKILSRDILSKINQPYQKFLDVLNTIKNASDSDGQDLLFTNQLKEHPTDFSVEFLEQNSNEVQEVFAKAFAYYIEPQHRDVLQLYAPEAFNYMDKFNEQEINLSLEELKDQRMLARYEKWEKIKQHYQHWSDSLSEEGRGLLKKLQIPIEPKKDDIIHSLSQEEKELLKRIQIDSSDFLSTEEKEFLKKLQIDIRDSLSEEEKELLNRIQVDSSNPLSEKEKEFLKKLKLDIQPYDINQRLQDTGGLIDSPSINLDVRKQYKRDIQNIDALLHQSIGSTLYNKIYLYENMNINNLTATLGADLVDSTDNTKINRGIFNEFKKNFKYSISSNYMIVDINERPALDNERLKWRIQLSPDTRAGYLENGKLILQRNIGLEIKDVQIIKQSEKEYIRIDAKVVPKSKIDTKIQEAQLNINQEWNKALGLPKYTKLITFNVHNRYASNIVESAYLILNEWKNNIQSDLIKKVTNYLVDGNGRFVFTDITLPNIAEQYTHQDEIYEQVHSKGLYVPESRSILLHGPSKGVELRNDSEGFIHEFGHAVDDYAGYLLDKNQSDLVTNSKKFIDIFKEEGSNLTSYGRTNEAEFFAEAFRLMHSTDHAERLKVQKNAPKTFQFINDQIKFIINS
# BoNT A protease = BoNT A light chain protease inhibition; 360,000 tested, 0.17% active; inhibition, % at 10 µM; multiplex microsphere protease substrate cleavage, flow cytometry; also: plate controls were buffer without enzyme for full effect and enzyme alone for no effect
# Bead autofluor = compound fluorescence in toxin protease inhibitor counterscreen; compound autofluorescence counterscreen, microsphere flow cytometry; active compounds read high; fluorescence intensity (test concentration not listed); 360,000 tested, 3.1% active; AID 624483; in the data active = fluorescence intensity above about 16000; inconclusive = no clear call, values can overlap the other calls
# Numbers without * were called inactive; ? = inconclusive; . = not tested or not shown. The list is not random: actives were taken first. Their share in the collection is about 3.5%. Rule as the data show it, unless noted: active = inhibition above about 30%; inconclusive = no clear call, values can overlap the other calls; inactive = below that.
SMILES,SARS 3CLpro inh,BoNT F protease,Anthrax LF prot,BoNT A protease,Bead autofluor
CC(=O)c1cccc(OCC(O)CN2CC=C(c3ccccc3)CC2)c1 (centres undefined),-4,5,3,?,19622*
CC(C)n1c(SCC(=O)N2CCCC2)nc2c1c(=O)n(C)c(=O)n2C,-1,-7,2,0,5466
CCOc1ccccc1NC(=O)C1CC2CCCC(C1)C2=O (centres undefined),-1,-6,-4,-3,23703*
COC(=O)c1ccc(CSc2ncn[nH]2)o1,2,-3,2,?,20355*
O=C(Nc1nc2ccccc2s1)C1CCCN1S(=O)(=O)c1ccc(Cl)cc1 (centres undefined),0,-7,-2,?,22849*
O=C(COC(=O)C1CC1)c1c[nH]c2ccccc12,-5,5,-16,4,19998*
CC(C)CCN=Cc1c(O)n(-c2ccccc2)c(=O)c2ccccc12,-4,1,-1,?,22931*
Cc1cccc(N2C(=O)/C(=C/c3cccnc3)SC2=S)c1,2,8,10,0,3039
CCOC(=O)c1sc(=S)n(-c2ccc(F)c(F)c2)c1N,0,-4,0,-5,21634*
CC(Oc1ccc(Cl)cc1Cl)C(=O)Nc1ccc(S(=O)(=O)Nc2cnc3ccccc3n2)cc1 (centres undefined),6,.,.,.,.
CCCNC(=O)c1cc(C2CCCCN2S(=O)(=O)c2ccc(F)cc2F)on1 (centres undefined),.,3,-4,0,3755
CC(C)CCNC(=O)CN(C(=O)Cn1nnc(-c2ccccc2F)n1)c1cccc2c1CCCC2,5,7,-10,4,20259*
CCn1c(=O)cc(OCC(=O)NCCc2cccc(C)c2)c2ccccc21,-2,-2,-1,0,2426
Clc1ccc(Nc2ncn[nH]2)cc1,1,-2,1,0,23107*
COc1ccc(OC)c(S(=O)(=O)N2CCC(C(=O)N3CCOCC3)CC2)c1,0,0,-7,0,4189
CCn1c(SC)nnc1-c1nn(-c2ccccc2)ccc1=O,-4,-3,-6,-1,2994
CC(CN1CCN(C)CC1)OC(=O)c1ccc(Cl)cc1Cl (centres undefined),1,-1,-4,?,16186*
Nc1nc2ncccc2cc1C(=O)NCCc1cccs1,.,-4,1,0,6228
CCCSc1nc(O)c(CC)c(=O)n1C(C)CC (centres undefined),-1,11,-9,?,19471*
Cc1ccc(NC(=O)c2noc3c2CCCCC3)cc1,-3,-1,0,1,22657*
Cc1c(Cl)cccc1NC(=O)Cn1cccc1,0,-3,-3,1,23242*
O=C(Nc1ccc(F)cc1)c1cccnc1N1CCCCC1,2,-5,1,-4,21821*
N#CCCn1cc(C=C(C#N)C#N)c(-c2ccc(-c3ccccc3)cc2)n1,-2,-4,-2,-1,2697
COC(=O)NC1CCS(=O)(=O)C1 (centres undefined),-5,-7,-4,?,17672*
O=C(NCc1ccc(F)cc1)c1cccc2c1C(=O)c1ccc(N3CCOCC3)cc1S2(=O)=O,.,2,4,3,2751
SMILES,SARS 3CLpro inh,BoNT F protease,Anthrax LF prot,BoNT A protease,Bead autofluor
CCn1c(SCC(=O)N2CCCc3ccccc32)nc2c1c(=O)n(C)c(=O)n2C,-2,0,0,?,22886*
COc1ccc(CN(C)C(=O)CCN=C2NS(=O)(=O)c3ccccc32)c(OC)c1,.,-5,6,0,3676
C=CCN1C(=O)[C@]2(c3ccccc31)C1CCCC=C1C(C#N)=C(N)C2(C#N)C#N (some centres undefined),-6,-2,-8,?,20366*
CCCCNC(=O)CSc1nc2ccccc2c(=O)n1C1CCCC1,5,-1,-3,2,19876*
Cc1cccc(C(=O)NNC(=O)c2ccccc2Br)c1,2,45*,6,1,3428
CN(Cc1ccccc1)c1c([N+](=O)[O-])c(=O)n(C)c2ccccc12,2,?,0,1,3185
COc1ccc2c(C)cc(SCC#N)nc2c1,0,-3,-2,2,16543*
N#Cc1ccc(CN2CCN(C(=O)c3ccccc3)CC2)c(Cl)c1,-1,-7,-4,?,21609*
COc1cccc(NC(=S)Nc2ccc(O)cc2)c1,1,-40,1,-3,3640
CCCN(CCO)Cc1cccc(Cl)c1,-4,-2,2,-1,16966*
CSc1ccccc1C(=O)NCc1ccc(S(N)(=O)=O)cc1,-2,-10,1,0,2602
COc1cc2nc(SCC(=O)NCc3ccco3)n(Cc3ccc(Cl)cc3)c(=O)c2cc1OC,-2,-2,-2,?,23649*
Cc1ccc(NC(=O)COc2ccccc2CNC(C)(C)CC(C)(C)C)cc1,-1,-2,-16,-2,16482*
CCOc1nc(-c2ccccc2)ccc1-c1noc(-c2cccs2)n1,4,8,0,3,20998*
